# Test results reported in the supplement of paper PMC7366291.
# Where a name gives a salt, the structure may show the parent alone. ± gives the standard deviation of the averaged measurements.
# Tested on: Danio rerio Tg(wt1b:EGFP) embryo, pronephros
# Assay: fraction of imaged embryos annotated as normal kidney; higher = less nephrotoxic; extreme values may be limits of the assay
# Settings: 25 µM; exposure: 24-48 hpf
# How it was run: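 Tricaine-anaesthetised Tg(wt1b:EGFP) zebrafish larvae were oriented dorsally in agarose-filled 96-well plates, and their pronephroi were recorded by widefield fluorescence at 470 nm in 10 z-slices. Before this, the dechorionated embryos had been exposed in 12-well plates to 25 μM compound in 0.5% DMSO and 5 mM HEPES-buffered E3 with 0.003% PTU, from 24 to 48 hpf at 28.5°C. Maximum projections were annotated manually for each embryo, and the read-out is the fraction per treatment classed as normal kidney.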
row,Compound,fraction of imaged embryos annotated as normal kidney
1,COC(=O)C1=C(C#N)NC(C)=C(C(=O)OC(C)C)C1c1cccc([N+](=O)[O-])c1 (stereo not given) [Nilvadipine],0.167
2,CC1=C(/C=C/C(C)=C/C=C/C(C)=C/C(=O)O)C(C)(C)CCC1 [Retinoic acid],0
3,Nc1ccc(O)c(C(=O)O)c1 [Mesalamine],0.917
4,CN1CCN(C2=Nc3ccccc3Oc3ccc(Cl)cc32)CC1 [Loxapine succinate],0.75
5,Clc1ccccc1CN1CCc2sccc2C1 [Ticlopidine hydrochloride],0.833
6,C[C@]12CC[C@H]3C(=CCc4cc(O)ccc43)[C@@H]1CCC2=O [Equilin],0.25
7,Cn1c(=O)c2c(ncn2CC(O)CO)n(C)c1=O (stereo not given) [Diprophylline],0.667
8,Nc1nc(=O)c2nc(CNc3ccc(C(=O)N[C@@H](CCC(=O)O)C(=O)O)cc3)cnc2[nH]1 [Folic acid],0.636
9,CSc1ccc2c(c1)N(CCC1CCCCN1C)c1ccccc1S2 (stereo not given) [Thioridazine hydrochloride],0.75
10,"CC(C)NCC(O)c1ccc(O)c(O)c1 (single isomer, unassigned; (-)) [(-)-Isoproterenol hydrochloride]",0.833
11,CN(Cc1cc(Br)cc(Br)c1N)C1CCCCC1 [Bromhexine hydrochloride],1
12,NCCc1ccc(O)c(O)c1 [Dopamine hydrochloride],0.917
13,CCn1cc(C(=O)O)c(=O)c2cc(F)c(N3CCN(C)CC3)cc21 [Pefloxacine],1
14,O=C1NCN(c2ccccc2)C12CCN(CCCC(c1ccc(F)cc1)c1ccc(F)cc1)CC2 [Fluspirilen],0.333
15,COc1cc2nc(N(C)CCCNC(=O)C3CCCO3)nc(N)c2cc1OC (stereo not given) [Alfuzosin hydrochloride],0.818
16,CC(CN(C)C)C(C)(O)Cc1ccc(Cl)cc1 (stereo not given) [Clobutinol hydrochloride],0.75
17,CCN(CC)C(=O)C1(c2ccccc2)CC1CN (stereo not given) [Milnacipran hydrochloride],1
18,Cc1c(C)c2c(c(C)c1O)CCC(C)(C(=O)O)O2 (stereo not given) [Trolox],0.833
19,C[C@]12CCC(=O)C=C1CC[C@@H]1[C@@H]2C(=O)C[C@@]2(C)[C@H]1CC[C@]2(O)C(=O)CO [Cortisone],0.917
20,CC1COc2c(N3CCN(C)CC3)c(F)cc3c(=O)c(C(=O)O)cn1c23 (stereo not given) [Ofloxacin],0.833
21,CCCCCCCCNC(C)C(O)c1ccc(SC(C)C)cc1 (stereo not given) [Suloctidil],0
22,CO[C@@]1(NC(=O)CSCC#N)C(=O)N2C(C(=O)O)=C(CSc3nnnn3C)CS[C@@H]21 [Cefmetazole sodium salt],0.917
23,Cn1nnc2c(C(N)=O)ncn2c1=O [Temozolomide],0.917
24,NCC[C@H](O)C(=O)N[C@@H]1C[C@H](N)[C@@H](O[C@H]2O[C@H](CN)[C@@H](O)[C@H](O)[C@H]2O)[C@H](O)[C@H]1O[C@H]1O[C@H](CO)[C@@H](O)[C@H](N)[C@H]1O [Amikacin hydrate],0.667
25,COC(=O)Nc1nc2cc(C(=O)c3cccs3)ccc2[nH]1 [Nocodazole],0

# Tested on: Danio rerio Tg(wt1b:EGFP) embryo, pronephros
# Assay: pronephric angle neck segment to proximal convoluted tubule (mean of left and right), fold change vs DMSO control; higher = larger pronephric angle
# Settings: 25 µM; exposure: 24-48 hpf
# How it was run: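 Each feature value is a fold change relative to the mean of same-day DMSO-treated embryos. Embryos of the Tg(wt1b:EGFP) zebrafish line, dechorionated, received 25 μM compound in 0.5% DMSO from 24 to 48 hpf at 28.5°C, in HEPES-buffered E3 with 0.003% PTU. Distances and angles were computed by a Fiji macro from 16 manually set reference points on maximum projections of dorsal pronephros images, and values beyond 2 SD of the feature mean were removed.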
row,Compound,pronephric angle neck segment
1,CC(=O)OC(C)C[N+](C)(C)C (stereo not given) [Methacholine chloride],0.972 ± 0.011
2,CCCc1cc(C(N)=S)ccn1 [Prothionamide],1.007 ± 0.0083
3,CC(N/C(=N\C#N)Nc1ccncc1)C(C)(C)C (stereo not given) [Pinacidil],1.01 ± 0.036
4,CC(COc1ccccc1)N(CCCl)Cc1ccccc1 (stereo not given) [Phenoxybenzamine hydrochloride],1.15 ± 0.036
5,CN1CCN(C(c2ccccc2)c2ccccc2)CC1 [Cyclizine hydrochloride],0.952 ± 0.018
6,Cc1cc(NC(=O)C2=C(O)c3ccccc3S(=O)(=O)N2C)no1 [Isoxicam],1.02 ± 0.036
7,CN(C)CCC(c1ccc(Br)cc1)c1ccccn1 (stereo not given) [Brompheniramine maleate],1.05 ± 0.056
8,CCOc1ccc(NC(C)=O)cc1 [Phenacetin],0.946 ± 0.022
9,Cc1cc(NS(=O)(=O)c2ccc(N)cc2)no1 [Sulfamethoxazole],0.9977 ± 0.0021
10,CN1CCN2c3ccccc3Cc3ccccc3C2C1 (stereo not given) [Mianserine hydrochloride],0.9786 ± 0.0076
11,CCC1(C)CC(=O)NC1=O (stereo not given) [Ethosuximide],0.972 ± 0.013
12,CN(C)CCOC(c1ccccc1)c1ccccc1 [Diphenhydramine hydrochloride],0.942 ± 0.016
13,CC(C(=O)O)c1ccc2c(c1)Cc1cccnc1O2 (stereo not given) [Pranoprofen],1.049 ± 0.01
14,CCN(CC)Cc1cc(Nc2ccnc3cc(Cl)ccc23)ccc1O [Amodiaquin dihydrochloride dihydrate],0.957 ± 0.016
15,CC(=O)OCC(=O)NCCCOc1cccc(CN2CCCCC2)c1 [Roxatidine Acetate hydrochloride],1.01 ± 0.06
16,COC(=O)C1=C(C#N)NC(C)=C(C(=O)OC(C)C)C1c1cccc([N+](=O)[O-])c1 (stereo not given) [Nilvadipine],1.09 ± 0.17
17,CC1=C(/C=C/C(C)=C/C=C/C(C)=C/C(=O)O)C(C)(C)CCC1 [Retinoic acid],1.67 ± 0.033
18,Nc1ccc(O)c(C(=O)O)c1 [Mesalamine],0.971 ± 0.018
19,CN1CCN(C2=Nc3ccccc3Oc3ccc(Cl)cc32)CC1 [Loxapine succinate],1.06 ± 0.013
20,Clc1ccccc1CN1CCc2sccc2C1 [Ticlopidine hydrochloride],1.008 ± 0.0084

row,Compound,pronephric angle neck segment
1,C[C@]12CC[C@H]3C(=CCc4cc(O)ccc43)[C@@H]1CCC2=O [Equilin],1.17 ± 0.015
2,Cn1c(=O)c2c(ncn2CC(O)CO)n(C)c1=O (stereo not given) [Diprophylline],1.05 ± 0.051
3,Nc1nc(=O)c2nc(CNc3ccc(C(=O)N[C@@H](CCC(=O)O)C(=O)O)cc3)cnc2[nH]1 [Folic acid],1.04 ± 0.014
4,CSc1ccc2c(c1)N(CCC1CCCCN1C)c1ccccc1S2 (stereo not given) [Thioridazine hydrochloride],0.9994 ± 0.0046
5,"CC(C)NCC(O)c1ccc(O)c(O)c1 (single isomer, unassigned; (-)) [(-)-Isoproterenol hydrochloride]",1.02 ± 0.021
6,CN(Cc1cc(Br)cc(Br)c1N)C1CCCCC1 [Bromhexine hydrochloride],1 ± 0.026
7,NCCc1ccc(O)c(O)c1 [Dopamine hydrochloride],1.011 ± 0.005
8,CCn1cc(C(=O)O)c(=O)c2cc(F)c(N3CCN(C)CC3)cc21 [Pefloxacine],1.01 ± 0.018
9,O=C1NCN(c2ccccc2)C12CCN(CCCC(c1ccc(F)cc1)c1ccc(F)cc1)CC2 [Fluspirilen],1.028 ± 0.0059
10,COc1cc2nc(N(C)CCCNC(=O)C3CCCO3)nc(N)c2cc1OC (stereo not given) [Alfuzosin hydrochloride],0.953 ± 0.036
11,CC(CN(C)C)C(C)(O)Cc1ccc(Cl)cc1 (stereo not given) [Clobutinol hydrochloride],0.979 ± 0.034
12,CCN(CC)C(=O)C1(c2ccccc2)CC1CN (stereo not given) [Milnacipran hydrochloride],0.9653 ± 0.008
13,Cc1c(C)c2c(c(C)c1O)CCC(C)(C(=O)O)O2 (stereo not given) [Trolox],1 ± 0.014
14,C[C@]12CCC(=O)C=C1CC[C@@H]1[C@@H]2C(=O)C[C@@]2(C)[C@H]1CC[C@]2(O)C(=O)CO [Cortisone],1.031 ± 0.0011
15,CC1COc2c(N3CCN(C)CC3)c(F)cc3c(=O)c(C(=O)O)cn1c23 (stereo not given) [Ofloxacin],1.06 ± 0.038
16,CCCCCCCCNC(C)C(O)c1ccc(SC(C)C)cc1 (stereo not given) [Suloctidil],1.48 ± 0.033
17,CO[C@@]1(NC(=O)CSCC#N)C(=O)N2C(C(=O)O)=C(CSc3nnnn3C)CS[C@@H]21 [Cefmetazole sodium salt],0.944 ± 0.042
18,Cn1nnc2c(C(N)=O)ncn2c1=O [Temozolomide],0.9479 ± 0.0066
19,NCC[C@H](O)C(=O)N[C@@H]1C[C@H](N)[C@@H](O[C@H]2O[C@H](CN)[C@@H](O)[C@H](O)[C@H]2O)[C@H](O)[C@H]1O[C@H]1O[C@H](CO)[C@@H](O)[C@H](N)[C@H]1O [Amikacin hydrate],1.04 ± 0.02
20,COC(=O)Nc1nc2cc(C(=O)c3cccs3)ccc2[nH]1 [Nocodazole],1.87 ± 0.13
